Measured values taken from the OligoGym collection.

The sequences below were run against PLS1 (assay: pooled miR-30 sensor sort-seq; sequence = guide strand). Conditions: shRNA.

Compared with TTTAAGAGTCTGATTGACCCAT, TTTATCTGCTTCTTGAAGCATG is lower in sensor-assay potency score (higher = more potent): 0.465 for the first, -0.495 for the second.

TTTGCTTTTTAATTCTTGCATT was tested, and the sensor-assay potency score (higher = more potent) was -1.04.

The sequences below were run against PLTP in the same assay as above. Conditions: shRNA.

First: TTCTTCTCAATCACCTCTCGCA
Second: TCATACACCTTCAAGAACCAGT
The sensor-assay potency score (higher = more potent) of the first is lower: -0.149 for the first, 0.217 for the second.

First: TTGGAATAGATTCGGAACCTGC
Second: ACATTGGACACTTTCATCCGTC
The sensor-assay potency score (higher = more potent) of the first is lower: -0.704 for the first, 0.0628 for the second.

First: TTGAAGCATCAGCTCCTGCTGT
Second: TACACCTTCAAGAACCAGTAGA
The sensor-assay potency score (higher = more potent) of the first is higher: 0.293 for the first, -0.191 for the second.

First: TTGAGCAGGACCGTCCCTGCGT
Second: TACAGCTTCAAATCCCGTCTTC
The sensor-assay potency score (higher = more potent) of the first is higher: -0.0816 for the first, -0.171 for the second.

Going from TCATACACCTTCTTGAAGGTTC to ATAGATTCGGAACCTGCGCAGG, the sensor-assay potency score (higher = more potent) falls from -0.197 to -1.18.

Going from TTGGACACTTTCATCCGTCCAG to TTAAATTGGGTACAGCTTCAAA, the sensor-assay potency score (higher = more potent) falls from -0.0718 to -1.22.

These sequences were tested against PLXNA3 in the same assay as above. Conditions: shRNA.

Going from TAGATCTCGGAGACCATCTTGC to TTGTGTGTCCGAGACAGTGAGC, the sensor-assay potency score (higher = more potent) falls from -0.165 to -0.941.

Compared with TAGTAGGTAAAGGAGGAGCGGT, TACAAGGACAGCGTGTCTGAGG is higher in sensor-assay potency score (higher = more potent): -1.08 for the first, -0.523 for the second.

First: ATCTCGGAGACCATCTTGCTGC
Second: TAGAACTCTGAGTCTCCCGCGC
The sensor-assay potency score (higher = more potent) of the first is lower: -1.06 for the first, -0.24 for the second.

Going from TCACACTCGATCTTGGTGGTGA to TTGTAGTCGATCTGCTGACGGA, the sensor-assay potency score (higher = more potent) falls from 0.265 to -0.986.

Going from ATGTCGAACACGAACTGCGGGT to TGTCTTGTAGTCGATCTGCTGA, the sensor-assay potency score (higher = more potent) rises from -1.37 to -0.0226.

Compared with TAGTCTATGAGCAGCAGCTTGT, TTGTTGATGTTGTCCACGGGGG is higher in sensor-assay potency score (higher = more potent): -0.951 for the first, -0.257 for the second.

The sequences below were run against PM20D1 in the same assay as above. Conditions: shRNA.

Going from TTTCTCTCCATAAACCTGCTTA to TTGAATATGGTGAGTGCCGTGG, the sensor-assay potency score (higher = more potent) falls from 0.0874 to -0.197.

First: TTGGACTGAGATTTTCTCGTTG
Second: TGACATTGAACTTGACCCCTGC
The sensor-assay potency score (higher = more potent) of the first is higher: 0.297 for the first, 0.0724 for the second.

Going from TTGGATAGTGAACAGGTGGCTA to TTGTCGTCCAGTGTGCCCCGAC, the sensor-assay potency score (higher = more potent) rises from -0.715 to -0.594.

First: ATGACATTGAACTTGACCCCTG
Second: TACATTTGTTAAGTCAAGCCTG
The sensor-assay potency score (higher = more potent) of the first is lower: -0.759 for the first, 0.298 for the second.

First: TTGGACTGTCTGTCCAGGGTGA
Second: TTTATGAATGTATTTTCCGAAC
The sensor-assay potency score (higher = more potent) of the first is higher: 0.135 for the first, -1.32 for the second.

Compared with AATACAGTCACCACTGTCCCGC, TTTCTCGTTGACTCCATGGATG is lower in sensor-assay potency score (higher = more potent): -0.75 for the first, -0.946 for the second.
